Compound activity (PubChem)
Rows were chosen to be rich in hits. Some 0.77% of all compounds tested hit in one or more screens of this group.
RecA intein inh = Mtb RecA intein splicing inhibitors, primary screen, biochemical, fluorescence, HTS; Protein RecA (Mycobacterium tuberculosis (strain ATCC 25618 / H37Rv)), P9WHJ3; cell-free RecA intein splicing; inhibition, % (test concentration not listed); 290,000 tested, 0.75% active; in the data active means inhibition above about 30%;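 further: 0% = vehicle wells and 100% = reference inhibitor control wells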
Mtb RmlCD inh = M. tuberculosis RmlC/RmlD coupled enzyme inhibitors, primary screen, biochemical, compound mixtures, 384-well, from 1536-well plates | RmlC+RmlD coupled enzyme assay, percent inhibition; primary screen in compound mixtures | inhibition, % at 3.6 µM | 160,000 tested, 0.03% active | AID 1533, 2009; in the data active means inhibition mostly above about 34%, no sharp cut-off
Target sequence (P9WH09 whole entry, looked up): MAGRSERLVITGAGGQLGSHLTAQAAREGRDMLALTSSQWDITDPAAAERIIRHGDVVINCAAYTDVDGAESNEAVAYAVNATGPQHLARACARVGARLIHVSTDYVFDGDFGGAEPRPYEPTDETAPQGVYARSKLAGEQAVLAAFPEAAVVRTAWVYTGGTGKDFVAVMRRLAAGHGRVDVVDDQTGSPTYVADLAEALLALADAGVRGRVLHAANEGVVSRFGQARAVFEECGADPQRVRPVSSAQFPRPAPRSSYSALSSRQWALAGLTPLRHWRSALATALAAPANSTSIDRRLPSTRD
Target sequence (P9WH11 whole entry, looked up): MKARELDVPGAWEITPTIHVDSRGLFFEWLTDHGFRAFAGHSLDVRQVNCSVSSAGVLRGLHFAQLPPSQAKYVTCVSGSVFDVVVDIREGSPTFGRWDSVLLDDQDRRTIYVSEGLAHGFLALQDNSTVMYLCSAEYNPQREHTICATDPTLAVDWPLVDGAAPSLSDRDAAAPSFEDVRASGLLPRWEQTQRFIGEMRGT
GFP chromo cs = counter-screen: blocks GFP chromophore formation, dose response, counter-screen, biochemical, fluorescence, homogeneous. cell-free GFP chromophore formation. EC50, µM. 2,100 tested, 83% active. shares compounds with RecA intein inh; call rule not given here
An asterisk follows results filed as active.

Screening O=c1c(Br)c(Br)cnn1-c1ccccc1 returned Mtb RmlCD inh 9.2.
Screening CCOC(=O)c1nc(C)n(-c2ccc([N+](=O)[O-])cc2)n1 returned RecA intein inh -1.6 and Mtb RmlCD inh -7.4.
`Cc1cc(-c2ccccc2)nc2cc(C(=O)N(Cc3ccccc3)Cc3ccccc3)nn12` gave RecA intein inh 32.5* and GFP chromo cs >38.
For O=C1Cc2ccccc2C(=O)N1Cc1cccc(Cl)c1 the results were RecA intein inh 0.9.
Screening CC(C)N(C)C1CCN(C(=O)Nc2ccc(Cl)c(Cl)c2)CC1 returned RecA intein inh 1.0 and Mtb RmlCD inh -3.0.
Screening CC1(C)N=C(SCC(=O)Nc2ccccc2)C(c2ccc(Cl)cc2)=N1 returned RecA intein inh 8.9 and Mtb RmlCD inh 7.9.
Screening C[C@H](NC(=O)C1CCC(CNC(=O)[C@@H]2CCCN2C(=O)OC(C)(C)C)CC1)C(=O)O (stereo not given in full) returned RecA intein inh 0.4.
`Cc1cccc(Nc2nc(NCc3ccco3)c3ccccc3n2)c1` gave RecA intein inh 32.6*, Mtb RmlCD inh 6.3 and GFP chromo cs 15.2*.
COc1ccc(NC(=O)Cn2ncc(Cl)c(Cl)c2=O)cc1S(=O)(=O)N1CCOCC1 was read as RecA intein inh 43.2*, Mtb RmlCD inh 12.1 and GFP chromo cs 30.5*.
For COc1ccc(S(=O)(=O)Nc2ccc(O)c3ccccc23)cc1 the results were RecA intein inh 95.8*, Mtb RmlCD inh -13.8 and GFP chromo cs 0.136*.
`O=[N+]([O-])c1ccc(-c2ccc(S(=O)(=O)N3CCOCC3)cc2)cc1` gave RecA intein inh 1.2.
Screening CCc1ccc(N2C(=O)C(Cl)=C(N3CCCCCC3)C2=O)cc1 returned RecA intein inh -4.2.
Screening CCCc1[nH]nc2c1C(c1ccc(OC)c(CSC3=NCCS3)c1)C(C#N)=C(N)O2 (stereo not given) returned RecA intein inh 74.5*, Mtb RmlCD inh -1.8 and GFP chromo cs 14.8*.
O=C(COC(=O)Cc1c(F)cccc1Cl)NC1CCS(=O)(=O)C1 (stereo not given) was read as RecA intein inh 1.7.
Screening Cc1cc(C=O)c(C)n1-c1ccc2c(c1)OCO2 returned RecA intein inh -0.2.
`CCOC(=O)Cc1[nH]nc2c1C(c1cccc(OC)c1OC)C(C#N)=C(N)O2` (stereo not given) gave RecA intein inh 45.2* and GFP chromo cs >38.
CCCCn1c(=O)[nH]c(=O)c2c1nc(-c1cccc(OC)c1)n2C was read as RecA intein inh 0.3.
Screening CCN1CCN(c2c(Cl)cccc2NC(=O)c2ccc3c(c2)OCCO3)CC1 returned RecA intein inh 30.9*, Mtb RmlCD inh 10.7 and GFP chromo cs >38.
Screening Fc1ccc(-c2nn(-c3ccccc3)cc2CNCc2ccccc2)cc1 returned RecA intein inh 10.9 and Mtb RmlCD inh 8.2.
`O=C(NC1CCCC1)C(c1ccc(F)cc1)N(C(=O)c1csnn1)C1CC1` (stereo not given) gave RecA intein inh -0.3.
Screening COc1ccc(NC(=O)Nc2ccc(Br)cn2)cc1 returned Mtb RmlCD inh 7.6.
CCOC(=O)C(C)NC(=O)CCc1nnc2ccc(N3CCC(C)CC3)nn12 (stereo not given) was read as RecA intein inh -0.4.
Screening CCC(=O)NC1=C(NC(C)c2ccccc2)C(=O)c2ccccc2C1=O (stereo not given) returned RecA intein inh 9.3 and Mtb RmlCD inh -6.2.
CCC(C(=O)NCC1CCCO1)N(C(=O)c1snc(C(N)=O)c1N)c1ccc(Cl)cc1 (stereo not given) was read as RecA intein inh -3.0.
Screening Cn1c(CC(=O)Nc2ccccc2F)nnc1SCC(=O)NC1CCCC1 returned RecA intein inh 1.6.
`O=C1C(Br)=Cc2cccc3cccc1c23` gave RecA intein inh 69.9* and GFP chromo cs 35.5*.
`CC(C)(C)[C@H]1CCC(=O)N([C@H](CN=[N+]=[N-])Cc2ccccc2)CC1` gave RecA intein inh -4.1.
For Cc1cccc(CN2CCN(C(=O)Cc3ccccc3)CC2)c1 the results were RecA intein inh 0.2.
Screening O=S(=O)(Cc1ccccc1)NCc1cccnc1 returned RecA intein inh 0.3 and Mtb RmlCD inh 12.0.
O=C1C(NS(=O)(=O)c2ccc(Br)cc2)=C(N2CCCCC2)C(=O)c2ccccc21 was read as RecA intein inh 11.9.
CCCCOc1c(Cl)cc(C(=O)N(C)CC(=O)Nc2ccc(N3CCOCC3)cc2)cc1OCC was read as RecA intein inh -0.4.
Cc1cc(C)n(-c2ccc([N+](=O)[O-])cc2)n1 was read as RecA intein inh 42.5* and GFP chromo cs >38.
